Assay [1] is described as follows: qHTS of pediatric cancer cell lines to identify multiple opportunities for drug repurposing: Primary screen for SK-N-MC cells (AID 1347093). Also: potency is read from the fitted curve at half-maximal effect. The essentials: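 Metabolically active cells were quantified by ATP-dependent luminescence (CellTiter-Glo, 15 min at room temperature) following 48 h treatment. Cells had been plated at 500-1,000 per well and settled for 5 h beforehand.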
For orientation: Quantitative high-throughput screening tests each substance at several concentrations.

The nature of assay [2]: qHTS of pediatric cancer cell lines to identify multiple opportunities for drug repurposing: Primary screen for BT-37 cells (AID 1347094). Also: series mostly up to about 57 µM. Put shortly:
(§1)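 Luminescence from CellTiter-Glo served as readout of metabolically active cells after 48 h compound exposure. Titrations: MIPE 11-point, from 0.78 nM; NPC 8-point, from 0.59 nM (final). Concentration-response curves came straight from the primary screen.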

Assay [3] is described as follows: qHTS of pediatric cancer cell lines to identify multiple opportunities for drug repurposing: Primary screen for U-2 OS cells (AID 1347096). Also: nearly all actives have a fitted effect of over 50% in size. The essentials: (§2)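 Cells (500-1,000/well) rested 5 h, then received compounds for 48 h; metabolically active cells were measured by CellTiter-Glo luminescence. Final concentrations spanned up to 46 µM (MIPE, 11-point) or 0.59 nM-46 µM (NPC, 8-point) in primary screens, 11-point in follow-ups.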

Assay [4] is described as follows: qHTS of pediatric cancer cell lines to identify multiple opportunities for drug repurposing: Primary screen for Saos-2 cells (AID 1347097). Also: nearly all actives have a fitted effect of over 40% in size. The essentials:
as §1

Assay [5] in a line: qHTS of pediatric cancer cell lines to identify multiple opportunities for drug repurposing: Primary screen for SK-N-SH cells (AID 1347098).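 Also: DMSO served as neutral control and bortezomib at 2.3 µM as positive control; nearly all actives have a fitted effect of over 65% in size.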 The essentials: as §2
Assay [6] is described as follows: qHTS of pediatric cancer cell lines to identify multiple opportunities for drug repurposing: Primary screen for NB1643 cells (AID 1347099). Also: nearly all actives have a fitted effect of over 50% in size. Also: potency is read from the fitted curve at half-maximal effect. The essentials: as §1
Assay [7] can be described thus: qHTS of pediatric cancer cell lines to identify multiple opportunities for drug repurposing: Primary screen for LAN-5 cells (AID 1347100). Put shortly: as §2
Assay [8] is described as follows: qHTS of pediatric cancer cell lines to identify multiple opportunities for drug repurposing: Primary screen for BT-12 cells (AID 1347101). Also: nearly all actives have a fitted effect of over 25% in size. Put shortly:
as §2

Assay [9] can be described thus: qHTS of pediatric cancer cell lines to identify multiple opportunities for drug repurposing: Primary screen for Rh18 cells (AID 1347102). Also: nearly all actives have a fitted effect of over 65% in size. Put shortly: as §2
A short description of assay [10]: qHTS of pediatric cancer cell lines to identify multiple opportunities for drug repurposing: Primary screen for OHS-50 cells (AID 1347103). Also: nearly all actives have a fitted effect of over 40% in size. Also: potency is read from the fitted curve at half-maximal effect. The essentials: as §2
The nature of assay [11]: qHTS of pediatric cancer cell lines to identify multiple opportunities for drug repurposing: Primary screen for RD cells (AID 1347104). Also: nearly all actives have a fitted effect of over 55% in size. Put shortly: as §1
Assay [12] can be described thus: qHTS of pediatric cancer cell lines to identify multiple opportunities for drug repurposing: Primary screen for MG 63 (6-TG R) cells (AID 1347105). Also: nearly all actives have a fitted effect of over 50% in size. Put shortly: as §1
A short description of assay [13]: qHTS of pediatric cancer cell lines to identify multiple opportunities for drug repurposing: Primary screen for control Hh wild type fibroblast cells (AID 1347106).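 Also: series mostly up to about 46 µM; a drop in luminescence marks cytotoxicity and a rise apparent proliferation; nearly all actives have a fitted effect of over 55% in size.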 The essentials: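 Cells (500-1,000/well) in growth media were settled 5 h at 37 degrees C, then given compounds for 48 h. Viability was read as CellTiter-Glo luminescence. Primary runs used MIPE at 11 points (0.78 nM-46 µM) and NPC at 8 points (0.59 nM-46 µM); follow-ups used 11 points.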

Assay [14] in a line: qHTS of pediatric cancer cell lines to identify multiple opportunities for drug repurposing: Primary screen for Rh30 cells (AID 1347107). Also: series mostly up to about 46 µM; nearly all actives have a fitted effect of over 75% in size. Put shortly: as §2
Assay [15] is described as follows: qHTS of pediatric cancer cell lines to identify multiple opportunities for drug repurposing: Primary screen for Rh41 cells (AID 1347108).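 Also: series mostly up to about 46 µM; luminescence drop marks cytotoxic hits; nearly all actives have a fitted effect of over 70% in size.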 The essentials:
as §1

Assay [16] in a line: qHTS of pediatric cancer cell lines to identify multiple opportunities for drug repurposing: Primary screen for NB-EBc1 cells (AID 1347095). The essentials: as §1
Assay [17] can be described thus: qHTS of pediatric cancer cell lines to identify multiple opportunities for drug repurposing: Confirmatory screen for NB1643 cells (AID 1347109). Also: nearly all actives have a fitted effect of over 45% in size. The essentials:
as §2

Assay [18] is described as follows: qHTS of pediatric cancer cell lines to identify multiple opportunities for drug repurposing: Confirmatory screen for A673 cells (AID 1347110).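 Also: potency is read from the fitted curve at half-maximal effect; cells exposed to compound for 48 h before the viability read; nearly all actives have a fitted effect of over 65% in size.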 Put shortly:
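Viability was read as ATP luminescence (CellTiter-Glo) after 48 h of compound exposure at 37 C in A673 cells seeded at 500-1,000/well. Titrations reached 46 uM final, with 11 points in the confirmatory screen. Concentration-response curves were fitted directly.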

Assay [19] can be described thus: qHTS of pediatric cancer cell lines to identify multiple opportunities for drug repurposing: Confirmatory screen for SK-N-MC cells (AID 1347111).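 Also: potency is read from the fitted curve at half-maximal effect; cells exposed to compound for 48 h before the readout; nearly all actives have a fitted effect of over 70% in size.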 To be noted: SK-N-MC cell viability. The essentials: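 Seed 500-1,000 cells/well; rest 5 h at 37 degrees C. Pin-transfer compounds, 11-point titration. Incubate 48 h. Add CellTiter-Glo, 15 min RT, read luminescence.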
Assay [20] in a line: qHTS of pediatric cancer cell lines to identify multiple opportunities for drug repurposing: Confirmatory screen for BT-12 cells (AID 1347112). Also: nearly all actives have a fitted effect of over 55% in size. Put shortly: as §2

SMILES strings stand for the structures. Inconclusive results are not listed. A number with no mark means an inactive call. Activity calls are given as the source filed them. Calls follow the shape of the dose curve; as a rule, active = well fitted curve in the direction sought with a large enough effect; inconclusive = small, poorly fitted or top-dose-only effect, or another doubt; inactive = no such curve, though single readings can be large; an effect the other way counts as inactive or inconclusive.

As to `CCn1ccnc1CC1COc2ccccc2O1` (stereo unspecified), the Potency result in [1], in assay [2], in assay [3], in [4], in [5] and in assay [6] was “inactive” throughout. The Potency entry in [7], in assay [8], in [9], in assay [10], in assay [11] and in [12] was “inactive” each time. For the same molecule, the Potency result in [14] and in [15] was “inactive” throughout. Also, the molecule was classed as inactive in assay [13].

Take `CC[N+](C)(C)c1cccc(O)c1`: the Potency entry in [1], in assay [2], in assay [16], in [4], in assay [5] and in [6] was “inactive” in each case. Further, the Potency entry in assay [7], in [8], in assay [9], in assay [10], in assay [11] and in assay [12] was “inactive” in each case. Besides, the Potency result in [14] and in assay [15] was “inactive” throughout. Besides, the call in [13] was inactive.

Consider `CCn1nc(C(=O)O)c(=O)c2cc3c(cc21)OCO3`, for which the Potency result in assay [1], in assay [2], in assay [3], in assay [4], in assay [5] and in assay [6] was “inactive” each time. For the same molecule, the Potency entry in assay [7], in assay [8], in assay [9], in assay [11], in [12] and in assay [14] was “inactive” in each case. Moreover, in [13], the result was inactive.

With `CCCN(CCC)CCc1cccc2c1CC(=O)N2`, the Potency entry in assay [1], in [2], in [16], in [3], in assay [5] and in assay [6] was “inactive” throughout. Moreover, the Potency result in assay [7], in assay [8], in [9], in assay [11], in assay [12] and in [15] was “inactive” each time. For the same molecule, the call in [13] was inactive.

On to `C#CCN(C)CCCOc1ccc(Cl)cc1Cl`, for which the Potency result in assay [1], in [2], in [16], in assay [3], in assay [5] and in assay [6] was “inactive” throughout. For the same molecule, the Potency entry in assay [7], in [8], in [9], in assay [11] and in assay [12] was “inactive” in each case. Besides, the molecule was called inactive in [13].

As to `CC(=O)Oc1cc(C(C)C)c(OCCN(C)C)cc1C`, the Potency entry in assay [1], in [2], in assay [16], in assay [5], in assay [6] and in assay [7] was “inactive” in each case. Moreover, the Potency entry in assay [8], in [9], in assay [10], in assay [11] and in [12] was “inactive” each time. In addition, the molecule was called inactive in assay [13].

As for `NC(=O)N1c2ccccc2C=Cc2ccccc21`, the Potency entry in assay [1], in assay [2], in assay [3], in assay [4], in assay [5] and in assay [6] was “inactive” in each case. The Potency result in assay [7], in assay [8], in assay [9], in [10], in assay [11] and in [12] was “inactive” each time. In [14], the Potency result was “inactive”. Moreover, the outcome in assay [13] was inactive.

On to `CCn1cc(C(=O)O)c(=O)c2cc3c(cc21)OCO3`, for which the Potency result in assay [1], in assay [2], in assay [16], in assay [4], in assay [5] and in assay [6] was “inactive” throughout. Besides, the Potency entry in [7], in assay [8], in [9], in assay [11], in assay [12] and in assay [14] was “inactive” in each case. In addition, the Potency entry in assay [15] was “inactive”. Further, the call in assay [13] was inactive.

Turning to `C[C@@H](O)[C@H]1C(=O)N2C(C(=O)O)=C(SCCN=CN)C[C@H]12`, the Potency result in assay [1], in assay [2], in [16], in assay [5], in assay [6] and in assay [7] was “inactive” each time. The Potency entry in assay [8], in assay [9], in assay [11], in assay [12], in assay [14] and in [15] was “inactive” in each case.

Turning to `Cc1ccc(=O)n(-c2ccccc2)c1`, the Potency entry in assay [1], in assay [2], in [3], in assay [4], in [5] and in [6] was “inactive” each time. Further, the Potency entry in assay [7], in [8], in assay [9], in [10], in assay [11] and in assay [12] was “inactive” throughout. Moreover, the Potency result in assay [14] and in assay [15] was “inactive” each time. Moreover, in assay [13], the result was inactive.

Consider `C[C@]12CCC(=O)C=C1CC[C@@H]1[C@@H]2CC[C@@]2(C)[C@H]1CC[C@]2(O)C(=O)CO`, for which the Potency entry in assay [1], in [2], in assay [16], in [4], in [5] and in assay [6] was “inactive” in each case. Besides, the Potency result in assay [7], in assay [8], in assay [9], in assay [11], in [12] and in assay [14] was “inactive” throughout. For the same molecule, the Potency entry in assay [15] is “inactive”. Moreover, the outcome in assay [13] was inactive.

With `NC(=O)c1cn(Cc2c(F)cccc2F)nn1`, the Potency result in [1], in assay [2], in assay [3], in [4], in assay [5] and in assay [6] was “inactive” each time. The Potency result in assay [7], in assay [8], in assay [9], in assay [11] and in [12] was “inactive” in each case. Moreover, in [13], the molecule was called inactive.

As to `COc1ccc([C@@H]2Sc3ccccc3N(CCN(C)C)C(=O)[C@@H]2OC(C)=O)cc1`, the Potency entry in assay [1], in assay [2], in assay [3], in assay [4], in [5] and in assay [6] was “inactive” throughout. The Potency result in assay [7], in assay [8], in assay [9], in [10], in assay [11] and in assay [12] was “inactive” throughout. Moreover, in assay [13], the call was inactive.

As for `CC(=O)Nc1nnc(S(N)(=O)=O)s1`, the Potency result in [1], in assay [2], in assay [16], in assay [3], in [5] and in [6] was “inactive” in each case. For the same molecule, the Potency result in assay [7], in assay [8], in assay [9], in assay [10], in assay [11] and in assay [12] was “inactive” in each case. The Potency entry in assay [14] and in [15] was “inactive” throughout.

Consider `NC(N)=N/N=C/c1c(Cl)cccc1Cl`, for which the Potency entry in [1], in assay [2], in assay [16], in [3], in assay [4] and in assay [6] was “inactive” throughout. Besides, the Potency result in assay [7], in [9], in assay [12] and in assay [15] was “inactive” each time. Moreover, the call in [13] was inactive.

For `CN/C(=C\[N+](=O)[O-])NCCSCc1ccc(CN(C)C)o1`, the Potency was 0.001 µM (active) in assay [1], 37.6 µM (active) in assay [6], 5.22 µM (active) in [18] and 11.7 µM (active) in assay [19]. Further, the Potency entry in [2], in assay [3], in [4], in [5], in assay [7] and in [8] was “inactive” throughout. For the same molecule, the Potency entry in assay [9], in assay [10], in [12], in [17] and in assay [20] was “inactive” each time. The molecule was called inactive in assay [13].

On to `CN(C(=O)CCCOc1ccc2[nH]c(=O)ccc2c1)C1CCCCC1`, for which the Potency entry in assay [1], in [2], in assay [16], in [5], in [6] and in [7] was “inactive” each time. Further, the Potency result in assay [9], in [11] and in [12] was “inactive” throughout. The Potency in [10] was 21.9 µM (active). Also, the molecule was called inactive in assay [13].
